HPGD block – inhibitors of human 15-hydroxyprostaglandin dehydrogenase (HPGD); P15428; Potency, µM, usual class: inhibitors; purified HPGD, NADH fluorescence kinetic, PGE2 substrate; 4.3% of 150,000 active; active means well fitted inhibition curve with a large enough effect, not every such curve was filed as active; inconclusive means small, poorly fitted or top-dose-only effect, or another doubt; inactive means no such curve, though single readings can be large or run the other way
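20 nM HPGD preincubated 15 min at room temperature with compound in 50 mM Tris-HCl pH 8, 0.01% Tween 20. Started with 1 mM NAD+ and 30 uM prostaglandin E2; NADH fluorescence (360/450 nm) read 5 times over 30-s intervals, last minus first.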
PNC inhibitor – perinucleolar compartment assembly inhibition; 3.1% of 140,000 active; PC3M PTB-GFP, PNC prevalence imaging, 16 h; stronger effect = lower value; activity change (PNC), negative = inhibition, % at 10 µM; AID 2417;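 active means readout at or below -70, meaning at least 70% loss of cells showing the perinucleolar compartment, a nuclear body marking cancer cells; inconclusive means readout between -30 and a set limit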
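PC3M cells stably expressing PTB-GFP, 750–1000 cells/well, treated 16 h at 37 °C with compound (23 nl of library stock), in duplicate. After paraformaldehyde fixation and Hoechst stain, imaged at 20x; PNC prevalence scored by image analysis.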
ALDH1A1 block – inhibitors of human aldehyde dehydrogenase 1A1. P00352. Purified ALDH1A1, NADH fluorescence, propionaldehyde substrate. Potency, µM (top dose mostly 75.3 µM), most hits filed as inhibitors. 7.3% of 220,000 active. AID 1030; active means well fitted inhibition curve with a large enough effect, not every such curve was filed as active; inconclusive means small, poorly fitted or top-dose-only effect, or another doubt; inactive means no such curve, though single readings can be large or run the other way
GLA inh pH 4.5 – alpha-galactosidase A (human) inhibition, pH 4.5; activity change, negative = inhibition, % at 105 µM; P06280; 230,000 tested, under 10 active; purified enzyme, 4-MU-alpha-Gal fluorescence, pH 4.5
aGal spleen mod – inhibitors or activators of human alpha-galactosidase in spleen homogenate; P06280; human spleen homogenate, 4MU-alpha-Gal fluorescence, 40 min; Potency, µM (highest dose often 80 µM), usual class: inhibitors; 0.008% of 240,000 active; AID 2107
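Inhibition or activation of alpha-galactosidase in human spleen homogenate is scored by 4-MU fluorescence after 40 min at 37C, pH 5.0, with 1 mM substrate. AC50s come from concentration-response fitted to the Hill equation.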
12-hLO inh – blocks human 12-lipoxygenase activity; purified 12-hLO, xylenol orange hydroperoxide absorbance; Potency, µM (highest dose often 57.1 µM), most hits filed as inhibitors; 0.12% of 150,000 active; AID 1452; further: nearly all actives have a fitted effect of over 55% in size
Target sequence (P18054 whole entry, looked up): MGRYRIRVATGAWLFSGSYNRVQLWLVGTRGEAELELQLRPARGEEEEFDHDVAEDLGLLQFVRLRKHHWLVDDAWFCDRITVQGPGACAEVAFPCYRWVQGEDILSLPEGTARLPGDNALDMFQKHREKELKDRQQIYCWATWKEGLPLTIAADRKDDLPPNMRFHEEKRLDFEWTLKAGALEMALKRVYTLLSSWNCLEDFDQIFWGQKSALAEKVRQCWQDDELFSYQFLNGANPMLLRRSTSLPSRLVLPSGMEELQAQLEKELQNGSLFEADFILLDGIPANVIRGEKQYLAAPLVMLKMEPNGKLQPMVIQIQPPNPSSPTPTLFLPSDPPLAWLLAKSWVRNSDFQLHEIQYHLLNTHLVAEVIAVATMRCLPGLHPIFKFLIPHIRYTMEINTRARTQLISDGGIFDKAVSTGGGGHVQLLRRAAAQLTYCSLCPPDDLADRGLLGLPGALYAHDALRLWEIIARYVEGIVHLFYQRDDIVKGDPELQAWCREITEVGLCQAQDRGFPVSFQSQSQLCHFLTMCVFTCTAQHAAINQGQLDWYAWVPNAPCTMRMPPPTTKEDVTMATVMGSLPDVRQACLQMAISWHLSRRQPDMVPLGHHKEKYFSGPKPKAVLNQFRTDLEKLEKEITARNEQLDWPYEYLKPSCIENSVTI
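150 nM 12hLO, 25 mM Hepes pH 7.0 + 0.01% Triton X-100; cpd preinc 15 min RT; 40 uM arachidonic acid, 30 min RT; Fe-XO 30 min; A573/A405 ratio as read-out.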
Hits are given with their value; – = inactive; ? = inconclusive; · = not tested or not shown; ! = a repeat was not active; [ ] = dose if it differs, or a comment. An excerpt weighted towards active compounds, which were near 10% of everything screened. Unless noted, the call rests on the fitted dose curve; in most records, active means well fitted curve in the direction sought with a large enough effect; inconclusive means small, poorly fitted or top-dose-only effect, or another doubt; inactive means no such curve, though single readings can be large; an effect the other way counts as inactive or inconclusive.

SMILES | HPGD block | PNC inhibitor | ALDH1A1 block | GLA inh pH 4.5 | aGal spleen mod | 12-hLO inh
CN(C)c1nc(Cl)nc(N(C#N)CCOc2ccccc2)n1 | · | · | 14µM | – | – | ·
Nc1ccc(C(=O)OCc2nc3ccccc3s2)cc1 | · | · | – | – | – | ·
Cc1ccc(S(=O)(=O)/C(C#N)=C/c2c(N3CC(C)OC(C)C3)nc3ccccn3c2=O)cc1 (stereo not drawn) | 14µM | – | – | – | – | –
COc1cc2c(cc1OC)CN(c1ccc(-c3ccccc3OC)nn1)CC2 | 35µM | – | – | – | – | –
Cc1nc(N2CCCC2)c2nnn(Cc3ccccc3Cl)c2n1 | – | ? | – | – | – | –
Cc1ccc(NC(=O)N2CCC(=O)N2)cc1 | – | – | ? | – | – | –
O=C(Oc1ccccc1-c1csnn1)c1cccs1 | · | · | 18µM | – | – | ·
CC(C)c1cc(C(=O)Nc2cccc(Cl)c2)no1 | – | – | – | – | – | –
O=S1(=O)N=C(Nc2nncs2)c2ccccc21 | 28µM | – | ? | – | – | –
COCCn1c(SCC(=O)c2ccc3c(c2)OCCO3)nnc1-c1ccco1 | – | – | ? | – | – | –
C[C@H](NC(=O)/C(C#N)=C/c1ccc(O)c(O)c1)c1ccccc1 | – | · | ? | – | ? | 20µM
O=C(NCCC1=CCCCC1)C(=O)NCc1ccccc1Cl | – | – | – | – | – | –
Cn1c(=O)c(-c2cc(F)cc(F)c2)nc2cncnc21 | · | · | – | · | – | ·
Cc1cc(C)n(CCc2nc(-c3ccc(F)cc3)cs2)n1 | 25µM | – | – | – | – | –
O=C(COC(=O)c1ccc(NS(=O)(=O)c2ccc3c(c2)OCCO3)cc1)NCC1CCCO1 (stereo not drawn) | – | -92 | – | – | – | –
CC1CCCN(C(=O)c2ccc(CNc3c(N4CCCCC4)c(=O)c3=O)cc2)C1 (stereo not drawn) | 0.28µM | – | ? | – | – | –
O=C(CCc1nnc(CCCCc2ccccc2)o1)NCCn1cccn1 | · | · | – | – | – | ·
COC(=O)c1sc(S(=O)(=O)NCc2cccs2)c(C(=O)OC)c1C | – | -111 | 14µM | – | – | –
COC(=O)c1sccc1NC(=O)Cc1ccc(OC)cc1 | – | ? | – | – | – | –
Cc1ccc(NC(=S)N/N=C/c2c(Cl)cccc2Cl)c(C)c1 | – | -98.3 | – | – | – | ?
S=C(Nc1ccc(Cl)cc1)NC1CCN(Cc2ccccc2)CC1 | – | – | 3.98µM | – | – | –
CCCCC(=O)Nc1ccc(C(=O)N2CCCC(C(=O)OCC)C2)cc1 (stereo not drawn) | 14µM | – | ? | – | – | –
O=C(O)CCc1ccc(NCc2cccc(Oc3ccccc3)c2)cc1 | · | · | · | · | – | ·
CCCCOc1ccc(/C=C/C(=O)OCC(=O)NC(=O)NCC(C)C)cc1OCC | ? | -112.3 | ? | – | – | –
COc1cccc(/C=N/Nc2nccnc2Cl)c1O | · | · | – | – | – | ·
SMILES | HPGD block | PNC inhibitor | ALDH1A1 block | GLA inh pH 4.5 | aGal spleen mod | 12-hLO inh
CCOC(=O)c1ccc(N2C(=O)CC(N3CCCC(C)C3)C2=O)cc1 (stereo not drawn) | – | – | 3.2µM | – | – | –
CC(=O)N1CC=CC1(CC(C)C)C(=O)NCc1ccccn1 (stereo not drawn) | – | · | – | – | – | –
COC(=O)c1cc(OC)c(OC)cc1N=CC1=C(O)CC(C)(C)CC1=O | ? | – | 1µM | – | – | –
COc1ccc(OCCSc2nc3nc(C)cc(C)n3n2)cc1 | · | · | – | – | – | ·
COc1ccc(S(=O)(=O)N2CCCN(CC(=O)Nc3ccc(OC)c(Cl)c3)CC2)cc1 | – | – | 1.6µM | – | – | –
CC(=O)NCCNc1nc(-c2ccc(N(C)C)cc2)nc2ccccc12 | – | · | ? | – | – | –
O=C(c1c(Cl)cccc1Cl)N1CCCCCC1 | 28µM | – | – | – | ? | –
O=[N+]([O-])c1ccc(NC(=S)NCC(c2cccnc2)N2CCOCC2)cc1 (stereo not drawn) | · | · | ? | – | – | ·
Cc1cc2c(cc(C(=O)OCC(=O)NCc3cccs3)n2C(C)C)o1 | – | – | 19µM | – | – | –
COC(=O)c1ccc(N2C(=O)CC(N3CCOCC3)C2=O)cc1 (stereo not drawn) | – | ? | 28µM | – | – | –
COc1ccc2c(c1)O[C@@H](c1cccc(C(F)(F)F)c1)[C@H](OC(=O)NS(=O)(=O)c1ccc(F)cc1)C2=O | – | · | – | – | – | ·
